Hit rate of the full screen: of about 240,000 compounds, about 15 (0.006%) were called active. The call rests on the fitted dose curve; in most records, active means well fitted inhibition curve with a large enough effect; inconclusive means small, poorly fitted or top-dose-only effect, or effect the other way, or another doubt; inactive means no such curve, though single readings can be large or run the other way. A selection follows.
The compounds below were run against Lysosomal alpha-glucosidase (Homo sapiens) (UniProt P10253) (assay: qHTS Assay for Inhibitors and Activators of Human alpha-Glucosidase From Spleen Homogenate). Settings: 4-MU-alpha-glucoside fluorescence; series mostly up to 79.9 µM; activity change, negative = inhibition: at the top concentration.
Text: NIH Chemical Genomics Center [NCGC] NIH Molecular Libraries Probe Production Centers Network [MLPCN] MLPCN Grant: R03 MH084841-01 Assay Submitter (PI): Wei Zheng NCGC Assay Overview: Alpha-glucosidase is responsible for the hydrolysis of terminal, non-reducing 1,4-linked alpha-D-glucose residues, which releases alpha-D-glucose. It is a lysosomal hydrolase that is required for the degradation of a small percentage (1-3%) of cellular glycogen in humans. Deficiency of this enzyme results in glycogen-storage disease type II (GSDII), also referred to as Pompe disease, an autosomal recessive disorder. Structurally normal glycogen is accumulated in the lysosomes and cytoplasm in affected patients, primarily in muscle tissues. Excessive glycogen storage within lysosomes may interrupt normal functioning of other organelles and leads to cellular injury. In turn, this leads to enlargement and dysfunction of the entire organ involved (eg: cardiomyopathy and muscle weakness). It has been reported that the improper folding and trafficking of alpha-glucosidase resulting from genetic mutations may account for a significant number of Pompe patients. […] We optimized this alpha-glucosidase assay in 1536-well plate format for identification of novel small molecule inhibitors or activators with structures other than the sugar analogs in order to develop new pharmacological chaperones. In particular, this assay is directed towards discovering compounds active in a more natural setting, tissue homogenate, that may have been missed by screens of the purified enzyme under more stringent conditions.
NCGC Assay Protocol Summary: This is a fluorogenic enzyme assay with 4-methylumbelliferyl-alpha-D-glucopyranoside as the substrate and human spleen homogenate containing alpha-glucosidase as the enzyme preparation. Upon hydrolysis of this fluorogenic substrate, the resulting product, 4-methylumbelliferone (which excites at 365 nm and emits at 440 nm) can be detected by a fluorescence plate reader. Data were normalized to the controls for basal activity (without enzyme) and 100% activity (with enzyme). The AC50 values were determined from concentration-response data modeled with the standard Hill equation. Assay buffer: 50 mM citric acid (titrated with potassium phosphate to pH 5.0), 0.01% Tween-20 (pH 5.0 is an optimal condition for this enzyme assay) 1536-well assay protocol for the alpha-glucosidase from human spleen homogenate: (1) Add 2 ul/well spleen homogenate (1 ug) (2) Add 23 nL compounds in DMSO solution. The final titration was 0.5 nM to 58 uM. (3) Add 2 ul of substrate (1 mM final) (4) Incubate at 37 C for 40 min (5) Add 2 ul stop solution (1M NaOH and 1M Glycine mixture, pH 10) (6) Detect the assay plate in a ViewLux plate reader (PerkinElmer) with Ex=365 nm and Em=440nm. Keywords: Alpha-glucosidase, Pompe Disease, pharmacological chaperone, chaperone therapy, high throughput screening, alpha-glucosidase inhibitor, MLSMR, MLSCN, NIH Roadmap, qHTS and NCGC
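Further: 0% = enzyme with vehicle and -100% = no enzyme basal signal.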

| SMILES | activity change, negative = inhibition |
| --- | --- |
| Cc1ccc(-n2c(SCC(=O)N3c4ccccc4Sc4ccccc43)nnc2-c2ccncc2)cc1 | -8.44% (inactive) |
| BrC1C(Br)C(Br)C(Br)C(Br)C1Br (centres undefined) | 5.06% (inactive) |
| CCCC(Cl)CCCC(Cl)CCC(Cl)CCC(Cl)CCC(Cl)CCCC(Cl)CCC (centres undefined) | -7.48% (inactive) |
| O=C(NC(CC(=O)N1CCN(c2ccccc2)CC1)c1ccccc1)c1ccccc1Cl (centres undefined) | -4.71% (inactive) |
| CC1(C)Cc2cccc(OCC(=O)N3CCN(c4ccc([N+](=O)[O-])cc4)CC3)c2O1 | -6.17% (inactive) |
| O=C1C2C(c3ccccc3)CC=CC2C(c2ccoc2)N1Cc1ccccc1 (centres undefined) | -8.93% (inactive) |
| COC(=O)CCc1ccccc1S(=O)(=O)N(CCC(=O)OC)Cc1ccccc1 | 3.68% (inactive) |
| C=CCSC(CC)(CC)C(N)=O | 0.0084% (inactive) |
| C/C(=N\NC(=S)Nc1ccc(C)cc1)c1cc2ccccc2o1 | 10.6% (inactive) |
| O=C(OCC(COC(=O)c1ccccc1)(COC(=O)c1ccccc1)COC(=O)c1ccccc1)c1ccccc1 | -1.65% (inactive) |
| Nc1nc2c(ncn2[C@@H]2O[C@H](COP(=O)(O)OP(=O)(O)OP(=O)(O)O)[C@@H](O)C2O)c(=O)[nH]1 (some centres undefined) | 1.86% (inactive) |
| C[C@H]1CCC[C@@]2(C)CCCC[C@]12O | -4.13% (inactive) |
| CCC(C(=O)Nc1ccc(C(C)C)cc1)c1ccccc1 (centres undefined) | -5.23% (inactive) |
| COc1ccc(C2/C=C\CN(C(=O)c3ccc(C)cc3)C(Cc3ccccc3)C(=O)N2Cc2ccc(F)cc2)cc1 (centres undefined) | -1.47% (inactive) |
| CC(C)CC(COCc1ccc(Cl)cc1)N1CCN(C(=O)c2ccc(C(F)(F)F)cc2)CCC1=O (centres undefined) | -1.89% (inactive) |
| COc1ccc(C(CCN2CCOCC2)c2c(OC)cc(OC)c3c2OC(=O)CC3c2ccc(OC)cc2)cc1 (centres undefined) | -1.9% (inactive) |
| Cc1ccc(Nc2nc(C)cc(C)c2C(N)=O)cc1 | -2.03% (inactive) |
| O=C(CN1C(=O)NC(Cc2ccccc2)(Cc2ccccc2)C1=O)NCC1CCCCC1 | 0.793% (inactive) |
| C=C1CCN(C(CC(C)C)C(=O)NCc2cc(OC)c(OC)c(OC)c2)S(=O)(=O)c2ccccc21 (centres undefined) | -1.04% (inactive) |
| CCOC(=O)C(=CNNc1ccsc1C(=O)OC)C(=O)OCC | 4.66% (inactive) |
| CCCCN(CC)CCNC(=O)CCNC(=O)Cn1ccc2ccccc2c1=O | -7.84% (inactive) |
| O=C(CCCc1ccccc1)NCc1ccccc1 | 0.497% (inactive) |
| COC(=O)c1c(C)[nH]c(C(=O)/C=C/c2ccc(Cl)cc2)c1C | 2.56% (inactive) |
| O=c1ccn([C@@H]2O[C@H](COP(=O)(O)OP(=O)(O)OP(=O)(O)O)[C@@H](O)[C@H]2O)c(=O)[nH]1 | 1.76% (inactive) |
| COCOc1cc(OC)ccc1C(=O)/C=C/c1ccc([N+](=O)[O-])cc1 | -9.06% (inactive) |

| SMILES | activity change, negative = inhibition |
| --- | --- |
| CC(C)CO | -4.92% (inactive) |
| CC(=O)Nc1ccc(S(=O)(=O)N2N=NC3C2C2CC4C3(CN(C(=O)OC(C)(C)C)S4(=O)=O)O2)cc1 (centres undefined) | -4.01% (inactive) |
| O=C(CCN1CCCCC1)N=Nc1c(O)[nH]c2ccccc12 | 1.76% (inactive) |
| CC(=O)OCC(NC(=O)C(Cc1ccccc1)NC(=O)OC(C)(C)C)C1OC(n2ccc(=O)[nH]c2=O)C(OC(C)=O)C1OC(C)=O (centres undefined) | 3.72% (inactive) |
| COc1ccc(NC(=O)c2sc(N3CCOCC3)nc2-c2ccccc2)c(OC)c1 | -8.66% (inactive) |
| S=C(NNC(=S)NC1CC2CCC1C2)NC1CC2C=CC1C2 (centres undefined) | 7.45% (inactive) |
| O=S(O)S(=O)(=O)O | -1.43% (inactive) |
| COc1ccc(-c2ccc(OC)c(C3C4C=CCC(C)C4C(=O)N3Cc3ccccc3)c2)cc1C (centres undefined) | -0.333% (inactive) |
| COC(=O)c1ccc([C@@H](O)[C@H](C)C(=O)CC(=O)OC(C)(C)C)cc1 | -10.4% (inactive) |
| O=C(Cc1c[nH]c2ccccc12)N/N=C/c1cccc(F)c1 | -8.44% (inactive) |
| CCN(CC)CCNCc1ccc(OCc2ccc(Cl)nc2)c(OC)c1 | -0.785% (inactive) |
| N#CC1=C(N)Oc2[nH]c(=S)[nH]c(=O)c2C12C(=O)Nc1ccccc12 (centres undefined) | -1.33% (inactive) |
| C/C(=N\NC(=O)c1cc2c(s1)CCC(C)C2)c1cccnc1 (centres undefined) | 0.124% (inactive) |
| O=C(Nc1cccc(CCc2ccccn2)c1)c1ccc(Cl)cc1 | 3.21% (inactive) |
| C=C1/C(=C\C=C2\CCCC3(C)C2CCC3C(C)/C=C/C(O)C2CC2)CC(O)CC1O (centres undefined) | 4.41% (inactive) |
| Clc1ccc(C2=CSC3=Nc4cccc5cccc(c45)N23)cc1 | 1.96% (inactive) |
| CCOc1ccc(CN2CCN(Cc3ccc(C)o3)CC2CCO)cc1 (centres undefined) | -3.3% (inactive) |
| COc1ccc(NC(C(=O)Nc2cccc(C(C)=O)c2)c2ccccc2)cc1 (centres undefined) | -8.55% (inactive) |
| N#CCC(=O)N/N=C/c1ccc(SCC(=O)Nc2ccccc2)o1 | -3.71% (inactive) |
| O=C(O)c1ccc(/C=C2/SC(=S)N(c3cccc(C(F)(F)F)c3)C2=O)cc1 | -6.48% (inactive) |
| O=c1cc(-c2ccc(O)cc2)oc2c(-c3cc(-c4cc(=O)c5c(O)cc(O)cc5o4)ccc3O)c(O)ccc12 | 5.22% (inactive) |
| COc1ccc([N+](=O)[O-])cc1NC(=O)C(C)OC(=O)C1c2ccccc2Oc2ccccc21 (centres undefined) | -3.57% (inactive) |
| Cc1cc(C)nc(NS(=O)(=O)c2ccc(N/C=C\C(=O)c3cccs3)cc2)n1 | -0.279% (inactive) |
| CC(=O)N1CC[n+]2c(-c3ccc([N+](=O)[O-])cc3)csc21 | 2.47% (inactive) |

Reference: PubChem BioAssay AID2112 (National Center for Advancing Translational Sciences (NCATS), 2009)
